The full list was thinned out, with hits kept by preference.
ERG Ets-DNA blk: qHTS for Small Molecule Inhibitors of the ERG Ets/DNA interaction; Potency, µM (titrated, usually from 76.9 µM), for the others: top-dose FP activity, negative = inhibition, actives largely listed as inhibitors; AID 624246, 2012; Transcriptional regulator ERG (Homo sapiens), P11308; 370,000 tested, 0.028% active; fluorescence polarization, His-ERG Ets domain / labelled DNA; active = well fitted inhibition curve with a large enough effect in the polarisation, with a control signal flat; inconclusive = small, poorly fitted or top-dose-only effect, or effect the other way, or a change in a side signal; inactive = no such curve, though single readings can be large or run the other way; the % refers to the polarisation;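 also: polarization taken with two DNA probes labelled with fluorescein and Texas red; potency is read from the fitted curve at half-maximal effect; % of control where 0% means no effect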
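His-tagged ERG Ets domain (1 uM in the protein solution; 300mM KCl, 50mM Tris-HCl, 1mM EDTA, 1mM DTT, pH 7.5) received compound, then a probe mix of 5 nM fluorescein-DNA and 100nM Texas-615-DNA. Fluorescence polarization was read for both dyes.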
RORgamma inh: qHTS for inhibitors of ROR gamma transcriptional activity. 310,000 tested, 5.4% active. Drosophila S2 Gal4-RORgamma UAS-luciferase reporter, 20 h. AID 2551, 2010. Nuclear receptor ROR-gamma (Mus musculus), P51450. Potency, µM (top dose mostly 53.6 µM), for the others: at the highest dose activity change, negative = inhibition, usual class: inhibitors; also: potency is read from the fitted curve at half-maximal effect; % is scaled to controls: 0 for no effect and ±100 for the full control effect; nearly all actives have a fitted effect of over 60% in size
Target sequence (P51450 whole entry, looked up, the tested form may be a part): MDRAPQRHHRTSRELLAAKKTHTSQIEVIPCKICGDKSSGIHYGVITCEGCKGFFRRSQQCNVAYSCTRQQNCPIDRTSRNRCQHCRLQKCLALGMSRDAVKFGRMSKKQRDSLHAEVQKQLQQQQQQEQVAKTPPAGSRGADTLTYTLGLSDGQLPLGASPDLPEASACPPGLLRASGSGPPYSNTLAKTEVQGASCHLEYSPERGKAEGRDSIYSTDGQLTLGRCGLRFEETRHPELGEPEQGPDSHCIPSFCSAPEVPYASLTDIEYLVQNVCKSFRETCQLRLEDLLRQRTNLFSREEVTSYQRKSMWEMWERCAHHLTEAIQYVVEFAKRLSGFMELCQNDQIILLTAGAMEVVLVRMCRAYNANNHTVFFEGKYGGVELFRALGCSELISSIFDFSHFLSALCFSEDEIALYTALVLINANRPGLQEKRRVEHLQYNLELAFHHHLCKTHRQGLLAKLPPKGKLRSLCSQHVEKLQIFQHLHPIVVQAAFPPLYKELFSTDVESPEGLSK
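Using a luciferase readout, inhibitors were identified by reduced reporter activity in Drosophila cells coexpressing a copper-inducible Gal4–ROR gamma fusion and UAS-driven Photinus luciferase, incubated 20 hr after 700 uM copper sulfate.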
Integrin act MD: qHTS for Activators of Integrin-Mediated Alleviation for Muscular Dystrophy; alpha7betagal myoblasts, beta-gal FDG fluorescence, 48 h; Potency, µM (top dose mostly 38.3 µM), for the others: at the highest dose activation, actives largely listed as activators; 350,000 tested, 0.064% active; AID 624291, 2012;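 also: potency is read from the fitted curve at half-maximal effect; 100% = response of the positive control SU9516; nearly all actives have a fitted effect of over 60% in size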
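Alpha7betagal+/- myoblasts (passage 13) were plated 16-24 hr, then exposed to compounds (1:260 dilution of DMSO stock) for 48 hours at 37C. After MPER lysis, β-galactosidase reporter activity was read as FDG fluorescence (ex 480/em 540) after 30 minutes.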
VP16 counter: VP16 counterscreen qHTS for inhibitors of ROR gamma transcriptional activity. Drosophila S2 Gal4-VP16 UAS-luciferase, luminescence, 20 h. Potency, µM (top dose mostly 53.6 µM), inactives show at the top dose activity, negative = inhibition, usual class: inhibitors. 310,000 tested, 3.5% active;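 also: Gal4-VP16 expression switched on by copper sulfate through the metallothionein promoter; potency is read from the fitted curve at half-maximal effect; % is scaled to controls: 0 for no effect and ±100 for the full control effect; nearly all actives have a fitted effect of over 50% in size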
Giardia killer: Small Molecules that selectively kill Giardia lamblia: qHTS; Giardia lamblia trophozoite viability; activity change, % at 7.66 µM, hits read low; 340,000 tested, 0.15% active; AID 540267, 2011; in the data active = activity change below about -80%; inconclusive = between about -30% and that limit;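 also: parasites exposed to compound for two days anaerobically before the ATP read; % is scaled to controls: 0 for no effect and ±100 for the full control effect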
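ATP-content bioluminescence gauges trophozoite survival. Cells (100/well) receive compound and incubate anaerobically for 48 hrs at 37 deg C; detection reagent follows for 15-30 min at room temperature.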
* marks the source's active call; other numbers are inactive results; ? = inconclusive; . = no result shown; [ ] = another dose, or the depositor's remark. Unless noted, calls follow the shape of the dose curve; as a rule, active = well fitted curve in the direction sought with a large enough effect; inconclusive = small, poorly fitted or top-dose-only effect, or another doubt; inactive = no such curve, though single readings can be large; an effect the other way counts as inactive or inconclusive.

SMILES	ERG Ets-DNA blk	RORgamma inh	Integrin act MD	VP16 counter	Giardia killer
C=CCn1c(C(CC)CC)nc2ccccc21	0.4%	6.31µM*	-15.1%	-14.5%	4.5
Cc1cccc(N2CCN(C(=O)Cn3sc4nc(C)cc(C)c4c3=O)CC2C)c1 (stereo not drawn)	-12.8%	7.08µM*	-69.0%	12.6µM*	-1.0
CSCC[C@H](C=O)NC(=O)[C@H](CC(C)C)NC(=O)[C@H](CC(C)C)NC(C)=O	.	11.2µM*	.	-2.0%	.
CC[C@H](C)[C@H](NC(=O)CNC(=O)[C@H](C)NC(=O)[C@H](C)N)C(=O)NCC(=O)N[C@H](C(=O)N[C@@H](CC(C)C)C(=O)N[C@H](C(=O)N[C@H](C(=O)O)C(C)C)[C@@H](C)O)[C@@H](C)CC	.	11.6%	.	3.2%	.
CSc1nc(=O)[nH]c2nc[nH]c12	.	.	.	.	-16.5
O=C(Nc1nnc(-c2ccco2)o1)c1ccc(N2C(=O)CCC2=O)cc1	-1.4%	11.2µM*	2.7%	?	-9.2
CCN(CC)c1ccc(NC(=O)c2c(C)nn(-c3ccc(F)cc3)c2-n2cccc2)c(C)c1	-5.1%	.	.	.	.
COC(=O)c1ccc(/C=N/Nc2nc(C)c(C)s2)cc1	6.0%	-69.4%	12.1%	?	-0.2
C[C@H]1CN=C(N(C)C)N1CCc1ccccc1	4.1%	.	-18.5%	.	5.3
CC1=CC(=C(C#N)c2nc3ccccc3s2)C=C(C)N1CC1CCCO1 (stereo not drawn)	-4.8%	36.5%	-31.8%	1.6%	-16.5
CNc1ccncc1S(=O)(=O)NC	-0.6%	5.4%	-2.7%	-19.0%	-13.8
Cc1ccc(S(=O)(=O)N2CCN(c3nc(-c4ccc(F)cc4)nc4cc(Cl)ccc34)CC2)cc1	.	.	.	.	-2.3
CC1=C(c2ccc(C)c(C)c2)S(=O)(=O)N(Cc2ccc(C(=O)Nc3cc(F)ccc3F)cc2)C1=O	0.5%	.	.	.	.
COc1cc(C2c3c(oc4ccccc4c3=O)C(=O)N2c2nccs2)ccc1O (stereo not drawn)	-1.3%	-10.4%	-1.2%	16.3%	38.6
Cc1noc(C)c1-c1ccc2ncnc(NCc3ccco3)c2c1	.	-1.1%	.	-8.5%	.
CCOC(=O)CCCCCC(=O)Nc1ccc2c(c1)C(=O)N([C@H](C)CO)C[C@@H](C)[C@H](CN(C)S(=O)(=O)c1cn(C)cn1)O2	18.5%	.	10.8%	.	-0.7
O=C(CCCN1C(=O)/C(=C/c2cccc(Br)c2)SC1=S)Nc1cccnc1	19.4%	14.1µM*	-52.4%	-9.1%	-6.3
Cc1cc(SCC#N)n2nc(C)c(-c3ccc(Cl)cc3)c2n1	2.3%	15.8µM*	-27.1%	?	4.7
C[C@H]([C@H](C)N1CC(=O)NC(=O)C1)N1CC(=O)NC(=O)C1	.	2.6%	.	-23.7%	.
CCc1cc(Br)ccc1NC(=S)NCCc1ccccc1	6.0%	5.01µM*	-46.3%	6.31µM*	-12.8
CCOc1ccc(C(=O)NC(Cc2ccccc2)C(=O)OC)cc1 (stereo not drawn)	2.7%	-12.4%	13.0%	-19.8%	-21.5
CCN1CCN(C(c2cccc(OC)c2)c2c(O)cc(C)n(Cc3ccco3)c2=O)CC1 (stereo not drawn)	-0.8%	.	.	.	.
S=C(Nc1cccnc1)NC1CCCCCCC1	2.4%	?	-20.7%	22.4µM*	6.1
COc1ccc(/C=C2\SC(=S)N(CCCCCC(=O)Nc3cc(C)on3)C2=O)cc1OC	4.0%	8.1%	2.9%	-9.9%	0.8
COc1cccc(-c2nnc3n(Cc4ccccc4Cl)c(=O)c4ccccc4n23)c1O	0.0%	.	.	.	.
SMILES	ERG Ets-DNA blk	RORgamma inh	Integrin act MD	VP16 counter	Giardia killer
CC(=O)N(c1ccc(Cl)cc1)c1cn(C(C)=O)c2ccccc12	0.4%	28.0%	?	-6.7%	19.1
CCN1CCC2(CC1)N=C(c1ccc(F)cc1)C(=S)N2	11.5%	12.6µM*	40.7%	-4.3%	-3.8
CN(/N=C/c1cc(Cl)cc(Cl)c1O)C(=S)NC(C)(C)C	-13.2%	?	25.0%	15.8µM*	-15.6
Cc1nc(SCC(=O)c2cccc([N+](=O)[O-])c2)n[nH]1	-0.7%	12.6µM*	-13.7%	?	25.3
Cc1cc(C)n(-c2nc(NCCCO)c3c4c(sc3n2)CCCC4)n1	-11.4%	1.58µM*	-41.9%	2.82µM*	6.6
COc1ccc(OCC(=O)NC2CC(=O)N(c3cccc(OC)c3)C2)cc1 (stereo not drawn)	7.2%	.	.	.	.
Cc1cccc(N/C=C/C(=O)c2cccs2)c1C	.	10µM*	-11.3%	?	?
CC(/C=N/NC(=O)c1nnn(-c2nonc2N)c1C(C)C)=C\c1ccco1	2.4%	32.4%	-5.3%	-13.4%	4.2
Cc1ccc(NC2=C/C(=N/S(=O)(=O)c3cccs3)c3ccccc3C2=O)cc1	-12.1%	10µM*	-62.4%	6.31µM*	-24.1
CC(C)(C)NC(=S)NC(=O)C12CC3CCC(CC(C3)C1)C2	.	2.82µM*	4.8%	4.47µM*	-1.2
CC(C)OC(=O)Cn1nc(C(c2ccccc2)c2ccccc2)oc1=O	-10.3%	-8.2%[1.91 µM]	-3.8%	-1.8%	9.3
Cc1ccccc1-n1c(SCc2csc(Nc3ccccc3)n2)nnc1-c1cccnc1	-10.2%	?	14.4%	?	9.6
Cc1nnsc1C(=O)N/N=C/c1ccc2ccccc2c1O	3.2%	4.47µM*	-2.5%	2.82µM*	1.4
COc1ccc(/C=N/NC(=O)c2ccn[nH]2)cc1COc1ccc(F)cc1	4.9%	18.6%	10.6%	-6.6%	22.6
CCn1ccnc1CN(C)C(=O)c1cc(COc2ccc(OC)c3ccccc23)on1	-9.8%	-80.5%	-12.3%	28.2µM*	27.6
OCc1nc2ccccc2n1CCc1ccccc1	-9.5%	.	30.0%	.	-26.3
O=C(/C=C/c1ccc(Cl)cc1)Nc1nccs1	0.5%	8.91µM*	-20.4%	-5.2%	-15.4
Cc1ccc2c(Cl)cc(Cl)c(OCC(=O)Nc3ccc(C)c(S(=O)(=O)N(C)C)c3)c2n1	.	7.08µM*	.	7.08µM*	.
C/C(=N/Nc1nc(C)cc(-c2ccccc2)n1)c1ccco1	2.9%	5.01µM*	15.2%	17.8µM*	-7.6
COc1ccc(C(=O)N/N=C/c2ccc(OC)c(COc3ccc(F)cc3F)c2)cc1	-0.6%	12.6µM*	-38.5%	?	22.6
Cc1ccccc1Cn1c(=O)n(CCC(=O)NCc2ccco2)c(=O)c2sccc21	2.8%	.	.	.	.
NC(=S)N=Nc1ccc(O)cc1	.	.	27.2%	.	-7.6
